POLH inh = blocks human DNA polymerase eta activity | Q9Y253 | recombinant Pol eta, fluorescent DNA replication assay | Potency, µM (series often up to 114 µM), without a hit: top-dose activity change, negative = inhibition, hits mostly inhibitors | actives 1.2% (n = 390,000) | AID 588591; also: % is scaled to controls: 0 for no effect and ±100 for the full control effect
Target sequence (Q9Y253 whole entry, looked up): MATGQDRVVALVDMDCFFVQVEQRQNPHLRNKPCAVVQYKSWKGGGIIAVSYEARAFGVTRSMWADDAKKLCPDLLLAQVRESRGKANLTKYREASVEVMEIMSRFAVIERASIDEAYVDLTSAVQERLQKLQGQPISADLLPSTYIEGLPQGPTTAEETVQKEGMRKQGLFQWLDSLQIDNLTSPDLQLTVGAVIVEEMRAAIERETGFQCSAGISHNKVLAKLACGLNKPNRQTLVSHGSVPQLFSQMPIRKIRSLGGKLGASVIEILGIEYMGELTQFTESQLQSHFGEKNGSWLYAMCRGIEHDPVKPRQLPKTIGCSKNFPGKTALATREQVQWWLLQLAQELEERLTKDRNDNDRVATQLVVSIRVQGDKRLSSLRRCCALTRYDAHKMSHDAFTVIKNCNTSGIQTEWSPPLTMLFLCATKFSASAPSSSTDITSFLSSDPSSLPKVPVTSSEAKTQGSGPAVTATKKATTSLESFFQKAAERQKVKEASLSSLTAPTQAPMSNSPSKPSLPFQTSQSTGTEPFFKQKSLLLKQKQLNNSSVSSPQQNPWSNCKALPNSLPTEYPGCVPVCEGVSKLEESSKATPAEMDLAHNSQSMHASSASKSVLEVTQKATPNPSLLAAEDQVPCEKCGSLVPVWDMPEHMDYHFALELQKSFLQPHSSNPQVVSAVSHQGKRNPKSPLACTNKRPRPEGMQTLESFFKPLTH
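Pol eta at 10 nM preincubated with compounds 15 min at room temperature; reaction started with fluorescent substrate (50 nM final) and read kinetically at 0 and 10 min.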
Pol kappa inh = blocks human DNA polymerase kappa activity | purified Pol kappa, fluorescent DNA synthesis assay, 10 min | actives 0.53% (n = 400,000) | Potency, µM (series often up to 107 µM), for inactives: top-dose activity, negative = inhibition, most hits filed as inhibitors | AID 588579 | Q9UBT6; also: % is scaled to controls: 0 for no effect and ±100 for the full control effect
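Kinetic fluorescence readout at 0 and 10 min followed reaction start with substrate at 50 nM final. Beforehand, enzyme (10 nM Pol kappa) stood 15 min with compound at room temperature; buffer-only wells were negative controls.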
Pol iota inh = inhibitors of human DNA polymerase iota; Potency, µM (titrated, usually from 115 µM), inactives show at the highest dose activity, negative = inhibition, most hits filed as inhibitors; Pol iota fluorescent replication assay, 10 min; actives 1% (n = 390,000)
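Fluorescent replication assay read twice, at 0 min and 10 min after adding 50 nM (final) substrate. Enzyme (10 nM) and compounds were first incubated 15 min at room temperature; enzyme-free buffer wells were negative controls.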
POLB inh = blocks human DNA polymerase beta activity | Potency, µM (series often up to 114 µM), for inactives: top-dose activity change, negative = inhibition, hits mostly inhibitors | Pol beta primer extension/strand displacement, fluorescence kinetic | actives 1.3% (n = 340,000) | P06746; also: % is scaled to controls: 0 for no effect and ±100 for the full control effect
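Human Pol beta at 10 nM; strand-displacement substrate 50 nM final. Compound exposure 15 min at room temperature before start, reaction 10 min at room temperature.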
WRN inhibitor = WRN helicase (human) inhibition; WRN helicase unwinding, fluorescent forked duplex, kinetic; Q14191; actives 0.46% (n = 360,000); AID 651768; Potency, µM (series often up to 114 µM), for the others: at the highest dose activity change, negative = inhibition, hits mostly inhibitors; also: % is scaled to controls: 0 for no effect and ±100 for the full control effect; nearly all actives have a fitted effect of over 55% in size
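Primary qHTS, 1536-well format. 20 nM WRN + compound, 15 min RT; start with 100 nM forked fluorophore/quencher duplex, 2 mM ATP (final); kinetic read ex 525/em 598 nm.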
L3MBTL1 block = blocks human L3MBTL1; Q9Y468; AlphaScreen L3MBTL1–H3K9me1 peptide binding; Potency, µM (top dose mostly 57.1 µM), without a hit: at the top dose activity, negative = inhibition, actives largely listed as inhibitors; actives 0.66% (n = 230,000); AID 485360; also: % is scaled to controls: 0 for no effect and ±100 for the full control effect; nearly all actives have a fitted effect of over 60% in size
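Read-out is AlphaScreen signal from streptavidin donor and nickel chelate acceptor beads (10 ug/mL final each) bridging L3MBTL1 (50 nM) and biotinylated K9-monomethylated H3(1-15) peptide (75 nM), after 30 min compound exposure at room temperature.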
* = called active by the depositor; ? = inconclusive; · = no result shown; [ ] = remark or other dose. The list is not random: actives were taken first. Their share in the collection is about 2.5%. Calls follow the shape of the dose curve; as a rule, active = well fitted curve in the direction sought with a large enough effect; inconclusive = small, poorly fitted or top-dose-only effect, or another doubt; inactive = no such curve, though single readings can be large; an effect the other way counts as inactive or inconclusive. Potency is read from the fitted curve at half-maximal effect.

SMILES | POLH inh | Pol kappa inh | Pol iota inh | POLB inh | WRN inhibitor | L3MBTL1 block
COc1cc(C(=S)N2CCOCC2)cc(OC)c1OC(=O)c1ccccc1[N+](=O)[O-] | -22.2% | -11.0% | ? | 10.9% | -1.5% | -3.4%
O=C(O)CSc1c2c(nc3cc(C(=O)Nc4ccc(F)c(Cl)c4)ccc13)CCC2 | ? | ? | 50.1µM* | ? | · | ·
COc1ccccc1-c1nc2ccccc2c(=O)n1O | -4.9% | -1.1% | 117.9% | 26.9% | -6.1% | ·
Cc1ccc2cccc(S(=O)(=O)Nc3ccc4c(c3)OCO4)c2n1 | ? | -23.6% | ? | 44.7µM* | -8.8%[11.6 µM] | 15.3%[11.4 µM]
CN1C(=O)/C(=N\OC(=O)c2cccc3ccccc23)c2ccccc21 | 0.7% | -5.8% | 31.6µM* | 46.1% | 57.5%[57.1 µM] | 0.1%
COc1ccc(CC2=CC(=O)c3ccccc3C2=O)cc1 | ? | -10.7% | 10µM* | -1.8% | -9.0%[11.6 µM] | ?
Cc1cc(-c2nnc(SCC(=O)c3ccc(Cl)cc3)o2)no1 | -0.1% | -16.5% | 22.0% | -13.3% | -10.0% | -20.6%
COC(=O)c1ccc(CSc2nc(C(F)F)cc(C)c2C#N)o1 | -13.5% | -8.3% | -8.7%[58.9 µM] | · | -5.3% | ·
N#Cc1nc(-c2cccc3ccccc23)oc1NCC#CCOC(=O)c1cccs1 | · | · | · | · | · | -6.2%
O=C(CSc1nnc(-c2ccco2)c(-c2ccco2)n1)c1ccccc1 | 35.5µM* | 79.4µM* | 17.8µM* | -4.6% | ? | -1.7%
COc1ccccc1NC(=O)c1cc2cc(Br)ccc2cc1O | ? | 2.0% | -12.9% | 22.4µM* | -27.3% | ·
O=C1C(F)=CC(COC(c2ccccc2)(c2ccccc2)c2ccccc2)OC1n1cc(F)c(=O)[nH]c1=O (stereo not drawn) | 50.1µM* | -13.8% | ? | · | ? | ·
O=C(CN1CCN(c2ccc(O)cc2)CC1)Nc1cc(S(=O)(=O)N2CCCCC2)ccc1Cl | -18.8% | 1.7% | 25.2% | -1.1% | -7.2% | -4.0%
COc1ccccc1OCC(=O)N/N=C/C=C/c1ccc([N+](=O)[O-])o1 | ? | ? | 79.4µM* | 31.6µM* | -24.4% | -15.4%
O=C(CC(NCc1ccccn1)C(=O)O)Nc1ccccc1Cl (stereo not drawn) | -7.8% | 7.1% | ? | -1.6% | 8.5% | 20µM*
N#CC(C#N)=Cc1ccc(-c2ccc(S(=O)(=O)N=C(N)N)cc2)o1 | 20µM* | -19.0% | ? | 7.5% | -41.7% | -9.5%
CC(C)S(=O)(=O)c1nsc2nc(=O)c(/C=C3\C=Nc4ccccc43)c(N)n12 | 31.6µM* | ? | -11.9% | 39.8µM* | -10.7%[11.6 µM] | -2.2%
O=C(NCC1CCCO1)c1sc(=S)n2c1[nH]c(=O)c1ccc(C(=O)N3CCCCC3)cc12 (stereo not drawn) | -13.9% | -25.6% | ? | -21.2% | -30.9% | -8.5%
Cc1ccc2c(=O)cc(CSc3ccccc3)[nH]c2c1C | -2.6% | -9.9%[60.1 µM] | -22.0% | 33.9% | · | ·
CC(NCC(=O)Nc1ccccc1C(=O)NC1CC1)c1cccs1 (stereo not drawn) | -1.5% | 5.5% | 39.3% | · | 15.7% | -2.1%
CC1CCCN(C2=C(NS(=O)(=O)c3ccc(Br)cc3)C(=O)c3ccccc3C2=O)C1 (stereo not drawn) | -4.1% | 0.2% | 26.4% | 10.0% | 5.5% | ·
O=C(OCc1nnc(-c2ccccc2)o1)c1ccc([N+](=O)[O-])s1 | 56.2µM* | -33.2% | ? | · | 30.6% | ?
O=C(Nc1ccc(Oc2ccccc2)cc1)C1CCCO1 (stereo not drawn) | 10.1% | -10.0% | -13.1% | 79.4µM* | -15.4% | -9.4%
O=C(CCN1C(=O)/C(=C\c2cccs2)SC1=S)Nc1ccccn1 | -1.8% | -3.8% | 93.9% | -0.9% | -22.9% | ?
CCO/C(=C/c1sc2ccc(OC)cc2[n+]1CCCS(=O)(=O)[O-])CC | -2.5% | -12.8% | -16.0% | -1.0% | -3.8% | ·
SMILES | POLH inh | Pol kappa inh | Pol iota inh | POLB inh | WRN inhibitor | L3MBTL1 block
COc1cccc(NC(=O)COC(=O)c2cc(S(=O)(=O)N3CCOCC3)ccc2C)c1 | -17.3% | -7.3% | 5.4% | 0.0% | 2.7% | ·
O=C1c2sc3nc4n(c(=O)c3c2CCC1Br)CCCCC4 (stereo not drawn) | ? | -6.4% | ? | 50.1µM* | -33.2% | -8.2%
COCc1cc(O)c(O)c(O)c1-c1c(COC)cc(O)c(O)c1O | · | 0.212µM* | 2.82µM* | · | · | ·
O=[N+]([O-])c1ccc(-[n+]2ccc3ccccc3c2)c([N+](=O)[O-])c1 | -24.6% | 79.4µM* | ? | · | -12.4%[11.6 µM] | -13.1%
COc1cc(NC(=O)C(c2ccccc2)c2ccccc2)c(C(=O)O)cc1OC | -13.7% | -8.4% | 30.7% | 56.3% | -4.0% | 3.0%
COc1ccc(N=Nc2nc(-c3ccccc3)c(-c3ccccc3)[nH]2)cc1 | -24.1% | -8.3% | 76.3% | 1.0% | -13.9% | 15.8µM*
O=C(Nc1ccon1)c1ccc(N2CCCCC2)c([N+](=O)[O-])c1 | -2.8% | -2.9%[60.1 µM] | -10.0% | ? | -3.7% | -45.1%
O=c1c2c(nc3cc(-c4ccc(F)cc4)[nH]n13)CCCC2 | ? | -21.2% | ? | 17.8µM* | ? | 0.7%
CC(C)Cc1oc(C(=O)O)cc1CN1CCOCC1 | -2.1% | -2.9% | 19.9% | 89.1µM* | -9.4% | 1.3%
Cc1nc2nc(C)n(-c3ccccc3)c2s1 | 14.1µM* | -6.2% | ? | -0.9% | -5.9% | 2.7%
CC(C)COC(=O)N(C)c1ccc(C(O)(C(F)(F)F)C(F)(F)F)cc1 | -13.7% | -21.4% | 0.1% | 1.7% | -32.8%[57.1 µM] | 8.2%
CC(C)(C)c1ccc(S(=O)(=O)n2c(CN3CCOCC3)nc3ccccc32)cc1 | 2.0% | -5.7% | 3.4% | 12.9% | -1.0% | ·
Cc1ccc(-c2nc3ncccc3o2)cc1NC(=O)c1ccccc1 | 56.2µM* | 0.5% | -6.1% | 9.4% | -2.9%[11.6 µM] | -4.6%
CCOc1ccc(-c2cc(NC(=O)c3c(F)cccc3F)c(C(=O)O)s2)cc1 | ? | -11.8% | ? | ? | -12.6%[57.1 µM] | ·
O=[N+]([O-])c1cccc(-c2nc(NCc3ccccc3)c3ccccc3n2)c1 | -15.9% | 2.9% | -8.1% | ? | -8.4% | -7.6%
CCCCCC(O)C=CC1C(O)CC(O)C1CC=CCCCC(=O)O (stereo not drawn) | -5.7% | · | · | · | -6.1% | ·
COc1ccc(-c2cc(=O)c3cc(OC)ccc3[nH]2)cc1 | 1.4% | 4.4% | 35.5µM* | 14.2% | 3.0% | 6.5%
COc1ccc(NC(=O)c2ccc3c(SCC(=O)O)c4c(nc3c2)CCCC4)cc1OC | -10.0% | -6.0% | 2.2% | 2.6% | · | ·
Nc1nnc(-c2cc3c(ccc4ccccc43)oc2=O)s1 | · | · | · | 22.4µM* | · | 20.4%
CCC(/C=C1\Sc2ccc(OC)cc2N1CCO)=C\c1sc2ccc(OC)cc2[n+]1CCO | 14.1µM* | ? | ? | 22.4µM* | 50.1µM* | ?

Source: PubChem BioAssay
